Here are results for 26 compounds from PubChem BioAssay (EPA / NIEHS).

As usually defined, the AC50 is the concentration at which the activity in the assay is half-maximal.

Values joined by “and” are separate entries in the source; they are usually repeats but may differ in a detail not shown here. Identical values can stand only once. Some compounds were tested as several samples or in several runs, with calls that do not always agree. Active and inactive are the calls of the source. How the source made its calls: active means hit-call score of the fitted dose curve at least 0.9, where 1 is the maximum; inactive means score below 0.9.

Sequence of Hypoxia-inducible factor 1-alpha (Homo sapiens) (Q16665 whole entry, looked up): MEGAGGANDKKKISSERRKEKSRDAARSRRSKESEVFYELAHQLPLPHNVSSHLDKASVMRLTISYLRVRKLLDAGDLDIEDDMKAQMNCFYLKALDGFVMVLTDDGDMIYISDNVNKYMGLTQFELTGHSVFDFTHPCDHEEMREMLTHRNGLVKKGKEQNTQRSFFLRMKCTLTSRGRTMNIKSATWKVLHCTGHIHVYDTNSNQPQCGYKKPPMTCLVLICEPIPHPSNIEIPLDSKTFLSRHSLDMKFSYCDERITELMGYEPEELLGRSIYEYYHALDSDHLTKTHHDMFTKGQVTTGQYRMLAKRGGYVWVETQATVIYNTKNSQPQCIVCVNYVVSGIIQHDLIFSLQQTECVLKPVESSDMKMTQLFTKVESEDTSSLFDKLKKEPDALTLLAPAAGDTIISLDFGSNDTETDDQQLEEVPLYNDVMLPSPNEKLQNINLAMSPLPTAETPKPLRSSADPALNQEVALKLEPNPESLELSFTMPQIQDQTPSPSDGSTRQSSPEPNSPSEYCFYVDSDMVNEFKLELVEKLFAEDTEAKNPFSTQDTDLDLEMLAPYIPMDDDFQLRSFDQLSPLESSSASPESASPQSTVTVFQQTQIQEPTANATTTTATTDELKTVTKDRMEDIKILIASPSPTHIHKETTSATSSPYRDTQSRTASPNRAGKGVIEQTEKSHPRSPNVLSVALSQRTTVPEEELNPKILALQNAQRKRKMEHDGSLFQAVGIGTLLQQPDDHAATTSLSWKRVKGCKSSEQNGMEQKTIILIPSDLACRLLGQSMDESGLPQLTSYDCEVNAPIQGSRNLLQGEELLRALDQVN

Read-out in the first experiment: Heat shock 70 kDa protein 1 (HSPA1A), gene 3303
Description: LTEA_HepaRG_HSPA1A: Life Technologies and Expression Analysis (LTEA) Assay for Heat shock 70 kDa protein 1 (HSPA1A) using HepaRG (AID 2283502). Conditions: mRNA level, 48 h; actives raise or lower the signal. The procedure, abridged:
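Differentiated human HepaRG cells in serum-free induction medium were exposed in duplicate for 48 h to eight concentrations (top 100 uM, half-log steps, 0.5% DMSO). HSPA1A mRNA was quantified by qRT-PCR, normalized to ACTB, GAPDH and POLR2A, and fitted bidirectionally against DMSO.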
In the case of `Cc1nn(C)c(Oc2ccccc2)c1C=NOCc1ccc(C(=O)OC(C)(C)C)cc1`, the AC50 was 1.57 µM (active).
The same measure, in the same setting: for `CCCCOCCOCCOCc1cc2c(cc1CCC)OCO2` the value was 7.35 µM (active).
As to `S=C(S)NCCNC(=S)S.[Mn+2].[S-]C([S-])=NCCN=C([S-])[S-].[Zn+2]`, the AC50 is 1.21 µM (active) and 4.71 µM (active); the result was inactive.
`CCOC(=O)C(C)Oc1ccc(Oc2nc3ccc(Cl)cc3o2)cc1` (centres undefined): the call was inactive.
The same measure, in the same setting: then `CCOC(=O)COc1cc(-n2ncc(C(F)(F)F)c(C)c2=O)c(F)cc1Cl`, with “inactive”; and `CSC(=O)c1cccc2nnsc12`, with “inactive”.
On the same count and under the same terms, then `O=C(O)c1ccccc1`, with “inactive”; and `CCCCOC(=O)[C@@H](C)Oc1ccc(Oc2ccc(C(F)(F)F)cn2)cc1`, with “inactive”.
In the case of `CCCOC(=O)c1ccc(C(=O)OCCC)nc1`, the call was inactive.
With `CC(=O)S[C@@H]1CC2=CC(=O)CC[C@]2(C)[C@H]2CC[C@@]3(C)[C@@H](CC[C@@]34CCC(=O)O4)[C@H]12`, the call was inactive.
On the same count and under the same terms, then `CC(C)CCCCCCc1ccc(O)cc1`, with “inactive”; and `CCC(C)OC(=O)N1CCCCC1CCO` (centres undefined), with “inactive”; and `OB(O)O`, with “inactive”.
Same read-out and setting: then `C[C@]12C[C@H](O)[C@H]3[C@@H](CCC4=CC(=O)CC[C@@]43C)[C@@H]1CC[C@@H]2C(=O)CO`, with “inactive”; and `CCCCCOC(=O)COc1cc(N2C(=O)C3=C(CCCC3)C2=O)c(F)cc1Cl`, with “inactive”.
Consider `CC(C)(c1ccc(O)cc1)c1ccc(O)cc1`, for which the AC50 was 0.0172 µM (active) and the compound was called inactive.
Consider `C=CCOC(Cn1ccnc1)c1ccc(Cl)cc1Cl` (centres undefined), for which the compound was called inactive.
Turning to `c1ccc(Nc2ccccc2)cc1`, the compound was classed as inactive.
Same read-out and setting: for `O=C(Nc1ccc([N+](=O)[O-])cc1Cl)c1cc(Cl)ccc1O` the value was “inactive”.
`CCN(Cc1c(F)cccc1Cl)c1c([N+](=O)[O-])cc(C(F)(F)F)cc1[N+](=O)[O-]`: the half-maximal activity concentration (AC50) is 50 µM (active).
For `C[C@]12CC[C@@H]3c4ccc(O)cc4C[C@@H](CCCCCCCCCS(=O)CCCC(F)(F)C(F)(F)F)[C@H]3[C@@H]1CC[C@@H]2O` (some centres undefined), the compound was classed as inactive.
On the same count and under the same terms, for `C#CCOC(=O)[C@@H](C)Oc1ccc(Oc2ncc(Cl)cc2F)cc1` the value was “inactive”.
Consider `S=C([S-])NCCNC(=S)[S-].[Mn+2]`, for which the outcome was inactive.
Same read-out and setting: for `CN(C)C(=O)Nc1ccc(Cl)c(Cl)c1` the value was “inactive”; for `CCN(CC)C(=O)c1cccc(C)c1`, “inactive”.

Read-out in a further experiment: Hypoxia-inducible factor 1-alpha (Homo sapiens) (UniProt Q16665)
The experiment in a line: LTEA_HepaRG_HIF1A: Life Technologies and Expression Analysis (LTEA) Assay for Hypoxia-inducible factor 1 (HIF1A) Trancription factor using HepaRG (AID 2283503).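 Further: HIF1A transcript by TaqMan qRT-PCR normalized to ACTB GAPDH and POLR2A.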 To be noted: mRNA level, 48 h; actives raise or lower the signal. The gist of the method:
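HepaRG, 48 h exposure, 8-pt half-log series from 100 uM, 0.5% DMSO vehicle, duplicates. Readout: HIF1A transcript by qRT-PCR (Fluidigm array), housekeeping-normalised. Bidirectional curve fit vs DMSO baseline.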
`Cc1nn(C)c(Oc2ccccc2)c1C=NOCc1ccc(C(=O)OC(C)(C)C)cc1`: the outcome was inactive.
The same measure, in the same setting: for `CCCCOCCOCCOCc1cc2c(cc1CCC)OCO2` the value was “inactive”.
In the case of `S=C(S)NCCNC(=S)S.[Mn+2].[S-]C([S-])=NCCN=C([S-])[S-].[Zn+2]`, the half-maximal activity concentration (AC50) was 1.63 µM (active) and the outcome was inactive.
As to `CCOC(=O)C(C)Oc1ccc(Oc2nc3ccc(Cl)cc3o2)cc1` (centres undefined), the outcome was inactive.
Still for that read-out and setting: for `CCOC(=O)COc1cc(-n2ncc(C(F)(F)F)c(C)c2=O)c(F)cc1Cl` the value was “inactive”.
Same read-out and setting: for `CSC(=O)c1cccc2nnsc12` the value was “inactive”; for `O=C(O)c1ccccc1`, “inactive”; for `CCCCOC(=O)[C@@H](C)Oc1ccc(Oc2ccc(C(F)(F)F)cn2)cc1`, “inactive”.
Still for that read-out and setting: then `CCCOC(=O)c1ccc(C(=O)OCCC)nc1`, with “inactive”.
As for `CC(=O)S[C@@H]1CC2=CC(=O)CC[C@]2(C)[C@H]2CC[C@@]3(C)[C@@H](CC[C@@]34CCC(=O)O4)[C@H]12`, the call was inactive.
Still for that read-out and setting: for `CC(C)CCCCCCc1ccc(O)cc1` the value was “inactive”; for `CCC(C)OC(=O)N1CCCCC1CCO` (centres undefined), “inactive”.
Same read-out and setting: then `OB(O)O`, with “inactive”; and `C[C@]12C[C@H](O)[C@H]3[C@@H](CCC4=CC(=O)CC[C@@]43C)[C@@H]1CC[C@@H]2C(=O)CO`, with “inactive”.
Turning to `CC(C)(C)[C@@H](O)[C@@H](Cc1ccc(Cl)cc1)n1cncn1`, the outcome was inactive.
Still for that read-out and setting: for `CCCCCOC(=O)COc1cc(N2C(=O)C3=C(CCCC3)C2=O)c(F)cc1Cl` the value was “inactive”.
The same measure, in the same setting: for `CC(C)(c1ccc(O)cc1)c1ccc(O)cc1` the value was “inactive”.
As to `C=CCOC(Cn1ccnc1)c1ccc(Cl)cc1Cl` (centres undefined), the half-maximal activity concentration (AC50) is 79.6 µM (active).
Regarding `c1ccc(Nc2ccccc2)cc1`, the compound was classed as inactive.
Take `CCN(Cc1c(F)cccc1Cl)c1c([N+](=O)[O-])cc(C(F)(F)F)cc1[N+](=O)[O-]`: the result was inactive.
On the same count and under the same terms, then `C[C@]12CC[C@@H]3c4ccc(O)cc4C[C@@H](CCCCCCCCCS(=O)CCCC(F)(F)C(F)(F)F)[C@H]3[C@@H]1CC[C@@H]2O` (some centres undefined), with “inactive”.
Still for that read-out and setting: for `C#CCOC(=O)[C@@H](C)Oc1ccc(Oc2ncc(Cl)cc2F)cc1` the value was “inactive”.
Consider `S=C([S-])NCCNC(=S)[S-].[Mn+2]`, for which the AC50 is 3.12 µM (active).
Consider `CN(C)C(=O)Nc1ccc(Cl)c(Cl)c1`, for which the outcome was inactive.
Take `CCN(CC)C(=O)c1cccc(C)c1`: the outcome was inactive.

Read-out in the next experiment: 3-Hydroxy-3-Methylglutaryl-CoA Synthase 2 (HMGCS2), HMGCS2 (gene 3158)
Description: LTEA_HepaRG_HMGCS2: Life Technologies and Expression Analysis (LTEA) Assay for 3-Hydroxy-3-Methylglutaryl-CoA Synthase 2 (HMGCS2) using HepaRG (AID 2283504). To be noted: mRNA level, 48 h; actives raise or lower the signal. The procedure, abridged:
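HepaRG, plated 48 h then switched to serum-free induction media; cmpd 8-pt, max 100 uM, 1/2-log, 0.5% DMSO, n=2, 48 h. HMGCS2 mRNA by Fluidigm TaqMan qRT-PCR, ACTB/GAPDH/POLR2A norm; bidirectional fit vs DMSO.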
For the compound `Cc1nn(C)c(Oc2ccccc2)c1C=NOCc1ccc(C(=O)OC(C)(C)C)cc1`, the concentration at half-maximal activity (AC50) was 12.4 µM (active).
For `CCCCOCCOCCOCc1cc2c(cc1CCC)OCO2`, the call was inactive.
In the case of `S=C(S)NCCNC(=S)S.[Mn+2].[S-]C([S-])=NCCN=C([S-])[S-].[Zn+2]`, the AC50 was 2.25 µM (active) and 1.36 µM (active) and 1.93 µM (active).
Turning to `CCOC(=O)C(C)Oc1ccc(Oc2nc3ccc(Cl)cc3o2)cc1` (centres undefined), the outcome was inactive.
The same measure, in the same setting: then `CCOC(=O)COc1cc(-n2ncc(C(F)(F)F)c(C)c2=O)c(F)cc1Cl`, with “inactive”; and `CSC(=O)c1cccc2nnsc12`, with “inactive”.
Turning to `O=C(O)c1ccccc1`, the compound was classed as inactive.
For `CCCCOC(=O)[C@@H](C)Oc1ccc(Oc2ccc(C(F)(F)F)cn2)cc1`, the call was inactive.
Take `CCCOC(=O)c1ccc(C(=O)OCCC)nc1`: the call was inactive.
Turning to `CC(=O)S[C@@H]1CC2=CC(=O)CC[C@]2(C)[C@H]2CC[C@@]3(C)[C@@H](CC[C@@]34CCC(=O)O4)[C@H]12`, the AC50 is 65.7 µM (active).
In the case of `CC(C)CCCCCCc1ccc(O)cc1`, the outcome was inactive.
The same measure, in the same setting: then `CCC(C)OC(=O)N1CCCCC1CCO` (centres undefined), with “inactive”; and `OB(O)O`, with “inactive”; and `C[C@]12C[C@H](O)[C@H]3[C@@H](CCC4=CC(=O)CC[C@@]43C)[C@@H]1CC[C@@H]2C(=O)CO`, with “inactive”.
Still for that read-out and setting: for `CC(C)(C)[C@@H](O)[C@@H](Cc1ccc(Cl)cc1)n1cncn1` the value was “inactive”; for `CCCCCOC(=O)COc1cc(N2C(=O)C3=C(CCCC3)C2=O)c(F)cc1Cl`, “inactive”.
Same read-out and setting: for `CC(C)(c1ccc(O)cc1)c1ccc(O)cc1` the value was “inactive”.
Turning to `C=CCOC(Cn1ccnc1)c1ccc(Cl)cc1Cl` (centres undefined), the AC50 is 32.4 µM (active).
In the case of `c1ccc(Nc2ccccc2)cc1`, the compound was classed as inactive.
Take `O=C(Nc1ccc([N+](=O)[O-])cc1Cl)c1cc(Cl)ccc1O`: the AC50 was 2.59 µM (active).
On the same count and under the same terms, for `CCN(Cc1c(F)cccc1Cl)c1c([N+](=O)[O-])cc(C(F)(F)F)cc1[N+](=O)[O-]` the value was 50 µM (active); for `C[C@]12CC[C@@H]3c4ccc(O)cc4C[C@@H](CCCCCCCCCS(=O)CCCC(F)(F)C(F)(F)F)[C@H]3[C@@H]1CC[C@@H]2O` (some centres undefined), 33.6 µM (active); for `C#CCOC(=O)[C@@H](C)Oc1ccc(Oc2ncc(Cl)cc2F)cc1`, 11.7 µM (active).
Same read-out and setting: for `S=C([S-])NCCNC(=S)[S-].[Mn+2]` the value was 5.04 µM (active).
Take `CN(C)C(=O)Nc1ccc(Cl)c(Cl)c1`: the outcome was inactive.
The same measure, in the same setting: then `CCN(CC)C(=O)c1cccc(C)c1`, with “inactive”.
